Source: the supplement of paper PMC10849652
Targets with a hit are over-represented here; the source holds about 7,900 in all. About 0.6% of all pairs of compound and target were hits.

compound: COc1cccc2cc(-c3nc([C@H]4CC[C@H](C(=O)O)CC4)n4ncnc(N)c34)[nH]c12; assay: log2 fold change, soluble protein after heating vs DMSO (PISA); higher = thermal stabilisation; K562 cells, 10 uM, 30 min; active = over 0.2 and 3.5 SD of the protein, either way, in both replicates (recomputed)
Outline: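 K562 cells at 2×10^6 cells/mL were treated with 10 μM compound for 30 min. Aliquots were heated for 3 min across 48°C-58°C, pooled, and extracted in PBS with 0.5% NP-40 at 4°C; soluble protein was the supernatant after 21,000xg for 90 min. Soluble protein was quantified by TMTpro 16plex LC-MS/MS with channel sums equalised, and reported as log2 fold change in thermal stability against DMSO controls, with values from duplicates.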

Chain of UniProt P61024 (P61024 whole entry, looked up): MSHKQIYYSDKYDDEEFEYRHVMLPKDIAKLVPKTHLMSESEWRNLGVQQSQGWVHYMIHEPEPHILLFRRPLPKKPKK
Chain of UniProt O75909 (O75909 whole entry, looked up): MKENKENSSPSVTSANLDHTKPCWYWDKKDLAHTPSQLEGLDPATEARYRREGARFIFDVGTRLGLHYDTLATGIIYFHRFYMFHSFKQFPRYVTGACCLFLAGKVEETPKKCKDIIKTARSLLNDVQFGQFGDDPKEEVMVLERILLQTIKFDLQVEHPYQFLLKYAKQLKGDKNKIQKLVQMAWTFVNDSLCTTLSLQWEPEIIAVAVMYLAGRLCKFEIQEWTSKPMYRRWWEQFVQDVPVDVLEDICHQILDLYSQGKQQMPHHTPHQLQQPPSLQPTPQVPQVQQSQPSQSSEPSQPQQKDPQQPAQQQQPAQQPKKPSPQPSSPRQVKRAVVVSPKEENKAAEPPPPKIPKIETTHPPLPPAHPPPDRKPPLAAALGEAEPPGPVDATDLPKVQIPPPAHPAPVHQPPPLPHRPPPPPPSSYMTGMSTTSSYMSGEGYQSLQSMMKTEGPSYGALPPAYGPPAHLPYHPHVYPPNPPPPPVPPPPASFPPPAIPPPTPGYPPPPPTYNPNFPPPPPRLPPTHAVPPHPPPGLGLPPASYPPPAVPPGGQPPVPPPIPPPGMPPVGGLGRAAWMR
Chain of UniProt O75794 (O75794 whole entry, looked up): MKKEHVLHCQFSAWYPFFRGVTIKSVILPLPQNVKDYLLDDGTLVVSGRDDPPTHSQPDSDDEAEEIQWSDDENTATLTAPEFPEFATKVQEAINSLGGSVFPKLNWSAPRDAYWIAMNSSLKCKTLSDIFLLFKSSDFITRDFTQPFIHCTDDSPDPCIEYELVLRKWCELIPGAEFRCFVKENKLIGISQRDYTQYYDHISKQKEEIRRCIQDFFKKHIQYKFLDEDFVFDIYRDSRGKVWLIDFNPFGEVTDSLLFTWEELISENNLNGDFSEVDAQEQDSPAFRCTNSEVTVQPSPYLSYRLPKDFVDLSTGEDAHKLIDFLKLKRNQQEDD
Chain of UniProt Q00534 (Q00534 whole entry, looked up): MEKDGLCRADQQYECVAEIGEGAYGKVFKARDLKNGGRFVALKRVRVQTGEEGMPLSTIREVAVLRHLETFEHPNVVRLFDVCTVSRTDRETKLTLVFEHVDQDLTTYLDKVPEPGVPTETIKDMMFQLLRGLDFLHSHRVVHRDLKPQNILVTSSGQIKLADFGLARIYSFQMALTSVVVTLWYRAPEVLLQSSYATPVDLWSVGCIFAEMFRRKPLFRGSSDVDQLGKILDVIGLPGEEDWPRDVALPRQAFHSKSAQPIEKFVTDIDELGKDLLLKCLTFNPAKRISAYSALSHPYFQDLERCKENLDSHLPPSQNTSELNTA
Chain of UniProt A5YKK6 (A5YKK6 whole entry, looked up): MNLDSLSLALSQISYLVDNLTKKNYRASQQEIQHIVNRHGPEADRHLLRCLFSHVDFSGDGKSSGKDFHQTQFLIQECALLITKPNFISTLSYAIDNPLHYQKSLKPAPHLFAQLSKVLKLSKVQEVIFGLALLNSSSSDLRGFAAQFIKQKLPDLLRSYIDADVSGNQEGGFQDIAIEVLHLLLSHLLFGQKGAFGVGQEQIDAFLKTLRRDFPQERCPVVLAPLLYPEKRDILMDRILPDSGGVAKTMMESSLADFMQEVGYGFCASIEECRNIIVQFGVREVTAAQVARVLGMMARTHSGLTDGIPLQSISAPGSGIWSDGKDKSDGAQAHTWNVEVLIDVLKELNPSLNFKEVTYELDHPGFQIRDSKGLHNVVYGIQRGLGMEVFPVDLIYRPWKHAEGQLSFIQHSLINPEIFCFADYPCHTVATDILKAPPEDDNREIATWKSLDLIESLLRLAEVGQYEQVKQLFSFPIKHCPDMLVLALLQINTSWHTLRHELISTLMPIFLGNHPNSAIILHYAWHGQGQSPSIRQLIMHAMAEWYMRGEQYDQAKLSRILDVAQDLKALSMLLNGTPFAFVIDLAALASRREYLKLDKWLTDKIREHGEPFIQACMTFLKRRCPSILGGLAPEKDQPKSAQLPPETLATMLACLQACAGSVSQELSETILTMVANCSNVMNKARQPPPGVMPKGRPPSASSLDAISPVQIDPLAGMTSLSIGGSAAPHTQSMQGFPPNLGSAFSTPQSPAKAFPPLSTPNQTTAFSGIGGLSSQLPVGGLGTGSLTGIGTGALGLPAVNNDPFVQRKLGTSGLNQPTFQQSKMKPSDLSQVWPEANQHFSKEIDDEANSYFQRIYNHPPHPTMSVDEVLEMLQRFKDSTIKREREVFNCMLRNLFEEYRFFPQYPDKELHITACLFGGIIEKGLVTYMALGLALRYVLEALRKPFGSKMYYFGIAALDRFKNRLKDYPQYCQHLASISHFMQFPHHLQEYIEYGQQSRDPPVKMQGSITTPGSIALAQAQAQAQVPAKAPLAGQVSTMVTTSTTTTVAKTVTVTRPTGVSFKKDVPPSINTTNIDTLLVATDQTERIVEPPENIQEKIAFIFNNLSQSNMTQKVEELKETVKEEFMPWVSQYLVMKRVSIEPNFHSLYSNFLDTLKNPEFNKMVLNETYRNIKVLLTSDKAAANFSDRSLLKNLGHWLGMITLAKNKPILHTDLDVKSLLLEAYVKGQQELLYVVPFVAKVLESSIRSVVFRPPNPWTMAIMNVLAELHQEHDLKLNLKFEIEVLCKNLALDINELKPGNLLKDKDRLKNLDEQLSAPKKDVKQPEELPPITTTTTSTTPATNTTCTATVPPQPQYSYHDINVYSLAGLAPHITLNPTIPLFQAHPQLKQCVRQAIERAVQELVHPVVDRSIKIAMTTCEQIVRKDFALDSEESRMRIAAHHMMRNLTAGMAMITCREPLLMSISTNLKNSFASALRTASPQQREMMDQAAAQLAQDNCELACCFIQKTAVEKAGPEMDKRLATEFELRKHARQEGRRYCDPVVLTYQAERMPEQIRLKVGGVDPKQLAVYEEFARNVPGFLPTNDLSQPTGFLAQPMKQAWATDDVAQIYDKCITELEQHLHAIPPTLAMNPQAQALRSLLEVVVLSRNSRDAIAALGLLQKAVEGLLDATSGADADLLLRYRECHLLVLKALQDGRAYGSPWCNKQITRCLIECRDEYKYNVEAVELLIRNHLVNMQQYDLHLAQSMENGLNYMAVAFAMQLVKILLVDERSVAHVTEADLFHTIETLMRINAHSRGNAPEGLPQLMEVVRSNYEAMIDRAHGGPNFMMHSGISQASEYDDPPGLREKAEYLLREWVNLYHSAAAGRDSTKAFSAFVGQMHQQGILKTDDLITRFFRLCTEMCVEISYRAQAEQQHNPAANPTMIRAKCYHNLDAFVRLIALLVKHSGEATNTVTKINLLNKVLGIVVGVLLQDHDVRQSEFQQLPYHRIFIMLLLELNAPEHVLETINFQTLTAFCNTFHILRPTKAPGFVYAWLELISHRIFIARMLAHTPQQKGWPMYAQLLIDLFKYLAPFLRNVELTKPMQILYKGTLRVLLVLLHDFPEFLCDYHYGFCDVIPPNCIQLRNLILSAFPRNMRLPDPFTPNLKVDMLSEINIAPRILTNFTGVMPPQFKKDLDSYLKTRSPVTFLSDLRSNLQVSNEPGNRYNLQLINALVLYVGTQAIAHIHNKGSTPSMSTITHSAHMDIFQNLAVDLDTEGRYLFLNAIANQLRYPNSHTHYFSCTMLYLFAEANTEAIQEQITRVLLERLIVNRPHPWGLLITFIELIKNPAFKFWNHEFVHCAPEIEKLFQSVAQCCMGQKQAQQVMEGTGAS
Chain of UniProt P50416 (P50416 whole entry, looked up): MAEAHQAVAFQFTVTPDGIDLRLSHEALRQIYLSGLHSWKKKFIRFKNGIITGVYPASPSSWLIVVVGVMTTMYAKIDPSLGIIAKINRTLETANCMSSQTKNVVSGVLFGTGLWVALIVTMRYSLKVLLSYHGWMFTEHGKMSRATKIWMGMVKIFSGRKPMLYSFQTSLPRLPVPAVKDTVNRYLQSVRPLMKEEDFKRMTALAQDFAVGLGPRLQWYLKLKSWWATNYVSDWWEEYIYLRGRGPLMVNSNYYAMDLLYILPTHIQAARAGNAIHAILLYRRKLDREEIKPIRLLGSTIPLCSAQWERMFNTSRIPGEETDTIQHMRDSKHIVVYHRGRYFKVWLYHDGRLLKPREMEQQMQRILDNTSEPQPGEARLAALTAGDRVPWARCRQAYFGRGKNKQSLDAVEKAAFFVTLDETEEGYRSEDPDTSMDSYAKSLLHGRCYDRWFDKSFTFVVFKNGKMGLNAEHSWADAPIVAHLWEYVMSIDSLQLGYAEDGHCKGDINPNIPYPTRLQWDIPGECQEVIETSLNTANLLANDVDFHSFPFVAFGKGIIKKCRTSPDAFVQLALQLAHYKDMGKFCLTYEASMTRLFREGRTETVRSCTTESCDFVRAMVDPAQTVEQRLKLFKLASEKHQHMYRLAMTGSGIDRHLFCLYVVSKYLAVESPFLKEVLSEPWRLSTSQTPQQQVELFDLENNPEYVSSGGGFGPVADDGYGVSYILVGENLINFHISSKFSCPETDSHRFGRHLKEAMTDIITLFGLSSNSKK
Chain of UniProt Q8N1A6 (Q8N1A6 whole entry, looked up): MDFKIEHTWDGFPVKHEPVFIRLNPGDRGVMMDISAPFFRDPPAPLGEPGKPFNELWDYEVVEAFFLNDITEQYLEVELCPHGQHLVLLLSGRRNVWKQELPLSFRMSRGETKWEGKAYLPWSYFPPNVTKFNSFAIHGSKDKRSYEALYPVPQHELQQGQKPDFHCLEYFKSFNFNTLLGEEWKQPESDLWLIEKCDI
Chain of UniProt P10606 (P10606 whole entry, looked up): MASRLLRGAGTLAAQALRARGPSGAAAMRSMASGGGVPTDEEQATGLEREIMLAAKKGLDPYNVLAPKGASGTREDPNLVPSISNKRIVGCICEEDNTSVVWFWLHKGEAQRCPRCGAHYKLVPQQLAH
Chain of UniProt P41208 (P41208 whole entry, looked up): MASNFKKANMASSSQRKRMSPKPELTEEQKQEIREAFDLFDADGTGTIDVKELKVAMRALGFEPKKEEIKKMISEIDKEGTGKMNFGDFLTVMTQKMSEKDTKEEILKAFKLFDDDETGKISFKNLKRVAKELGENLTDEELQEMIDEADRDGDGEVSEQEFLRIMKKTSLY

log2 fold change, inactive:
CSNK1D (UniProt P48730) -0.009
C9orf72 (UniProt Q96LT7) -0.062
CKS1B (UniProt P61024) 0.031
CDC123 (UniProt O75794) 0.001
CASP2 (UniProt P42575) 0.072
C4orf33 (UniProt Q8N1A6) 0.061
CCNK isoform 4 (UniProt O75909) 0.024
CDK12 (UniProt Q9NYV4) -0.03
COX5B (UniProt P10606) 0.015
CELF2 isoform 3 (UniProt O95319) -0.006
CDK5 (UniProt Q00535) 0
CDK6 (UniProt Q00534) -0.012
CMTM3 (UniProt Q96MX0) 0.035
COQ9 (UniProt O75208) 0.045
CHEK1 (UniProt O14757) 0.055
CBS (UniProt P35520) 0.011
CPT1A (UniProt P50416) -0.151
CDK5RAP1 (UniProt Q96SZ6) 0.055
CES2 isoform 4 (UniProt O00748) -0.145
COX6B1 (UniProt P14854) 0.019
CTBS (UniProt Q01459) 0.055
CNOT1 (UniProt A5YKK6) -0.031
CETN2 (UniProt P41208) 0.028
